Assay results: PubChem BioAssay (Tox21)
Unmarked numbers belong to inactive results. The call rests on the fitted dose curve.
On the % scale 0 is the no-effect control and ±100 the full control effect.

Assay: G protein-coupled receptor (GPCR) small molecule agonists, calcium flux assay: HEK293 wild type cell line counter screen (AID 1920065)
Details: HEK293 WT calcium flux, fluorescence, agonist mode; series mostly up to 57.6 µM; activation: at the top concentration
Excerpt: U.S. Tox21 Program National Center for Advancing Translational Sciences [NCATS] Division of Preclinical Innovation [DPI] U.S. Environmental Protection Agency [EPA] National Institutes of Environmental Health Sciences [NIEHS] National Toxicology Program [NTP] U.S. Food and Drug Administration [FDA] Assay overview: The increased intracellular calcium release that occurred upon G protein-coupled receptor (GPCR) activation led to the frequent use of calcium flux assays to detect GPCR activation. For the purpose of studying and screening compounds that may activate GPCR, receptor-overexpressing models were typically generated using Hek293 wild-type (WT) cells. In order to eliminate the compounds that may have induced calcium release for non-specific activation, a counter-assay utilizing calcium flux on Hek293 WT cells was performed. The data were formulated in order to serve as a control for any calcium flux detection utilizing Hek293 cells with either GPCR overexpression or gene modification. The procurement of Hek293 WT cells from ATCC. Fluorescence intensity can be utilized to determine the activation of the compound in a calcium flux assay. As a counter control, this cell line was utilized to screen the Tox21 10K compound library.
Assay Protocol Summary: Hek293 cells were dispensed at 1500cells/4uL/well in 1536-well black wall/clear bottom plates using a multidrop dispenser. After the assay plates were incubated at a 37 C/5% CO2 incubator for 18 hours, 4 uL of Calcium Dye Solution was added to each well. The plates were incubated at 37 C for 1 hour. For agonist mode, 23 nL of compounds dissolved in DMSO, positive control (ATP) or DMSO only was transferred to the assay plate by a pin tool station. The fluorescence intensity in the plates was measured using FDSS 7000EX kinetic plate reader with a filter set of Ex/Em=480/540 for 3 min at 1 sec intervals. Each test compound was measured at 15 concentrations and in triplicates.
For `CCCc1nc2c(C)cc(-c3nc4ccccc4n3C)cc2n1Cc1ccc(-c2ccccc2C(=O)O)cc1`, the “activation” value was -1.75% [at 26.5 µM]. With `CCNC(=O)N1CCN(CCCC(c2ccc(F)cc2)c2ccc(F)cc2)CC1` the “activation” value was -0.606% [at 26.5 µM]. With `CCC(CC)(CC(=O)Nc1cccc(/C=C/c2nc(C3CCC3)cs2)c1)C(=O)O` the “activation” value was -0.202% [at 26.5 µM]. For `CCC(C)c1cc([N+](=O)[O-])cc([N+](=O)[O-])c1OC(=O)OC(C)C` (stereo not given), the “activation” value was -0.798%. For `c1ccc(COCc2ccccc2)cc1`, the “activation” value was 0.441%. For `O=C(O)C1CCC1`, the “activation” value was -0.338% [at 26.5 µM]. For `CCCSS/C(CCO)=C(\C)N(C=O)Cc1cnc(C)nc1N`, the “activation” value was 3.81% [at 26.5 µM]. In the case of `CCCCCCCCCCCCCCCCCCN(C)C`, the “activation” value is reported as -0.858% [at 26.5 µM]. With `CC(C)(C)c1nnc(NS(=O)(=O)c2ccccc2)s1` the “activation” value was 0.362% [at 26.5 µM]. In the case of `Nc1nc(N)nc(-c2cc(Cl)ccc2Cl)n1`, the “activation” value is reported as 0.483% [at 26.5 µM]. In the case of `CCCCC1=NC2(CCCC2)C(=O)N1Cc1ccc(-c2ccccc2-c2nn[nH]n2)cc1`, the “activation” value is reported as -0.364% [at 26.5 µM]. With `CCCCOC(=O)C(C)O` (stereo not given) the “activation” value was -0.0048%. In the case of `CC(=O)[C@H]1CC[C@H]2[C@@H]3C[C@H](C)C4=CC(=O)CC[C@]4(C)[C@H]3[C@@H](O)C[C@]12C`, the “activation” value is reported as 0.848% [at 26.5 µM]. In the case of `CC1c2ccccc2CN1NC(=O)c1ccc(Cl)c(S(N)(=O)=O)c1` (stereo not given), the “activation” value is reported as -1.51% [at 26.5 µM]. In the case of `C=C[C@@H](C)CCC=C(C)C`, the “activation” value is reported as 0.492%. For `O=C(CCCCCCCCC#CI)Oc1ccccc1`, the “activation” value was -0.189% [at 26.5 µM]. For `CC1OCCC1=O` (stereo not given), the “activation” value was -0.117%. With `CCCCC(=O)O[C@]1(C(=O)CO)CC[C@H]2[C@@H]3CCC4=CC(=O)CC[C@]4(C)[C@H]3[C@@H](O)C[C@@]21C` the “activation” value was -0.118% [at 26.5 µM]. For `O=C1[C@H](CC[C@H](O)c2ccc(F)cc2)[C@@H](c2ccc(O)cc2)N1c1ccc(F)cc1`, the “activation” value was 1.33% [at 26.5 µM]. For `COc1cc2nc(N3CCN(C(=O)C4CCCO4)CC3)nc(N)c2cc1OC` (stereo not given), the “activation” value was -1.11% [at 26.5 µM]. In the case of `Cc1ccc2ccccc2n1`, the “activation” value is reported as 0.594%. For `CN(C)C(=O)CNC(=O)Cc1ccccc1`, the “activation” value was -0.0085% [at 26.5 µM]. In the case of `C=C(C)C(=O)OC1CC(C)CC(C)(C)C1` (stereo not given), the “activation” value is reported as -0.366%. In the case of `SC1CCCCC1`, the “activation” value is reported as -0.195%. With `CC(C)(C)NCC(O)COc1cccc2c1CCC(=O)N2` (stereo not given) the “activation” value was 0.283% [at 26.5 µM]. With `COC(=O)CCc1ccc(OCC(O)CNC(C)C)cc1` (stereo not given) the “activation” value was 0.677% [at 26.5 µM]. With `CC/C=C\CCCCO` the “activation” value was -0.0401%. In the case of `CCC(CC)C(=O)O`, the “activation” value is reported as 0.26%. In the case of `O=C(O)c1cccc(N(Cc2cccnc2)c2ccc(OC(F)F)c(OC(F)F)c2)c1`, the “activation” value is reported as -1.65%. With `COc1ccc(CCC(=O)c2c(O)cc(O[C@@H]3O[C@H](CO)[C@@H](O)[C@H](O)[C@H]3O[C@@H]3O[C@@H](C)[C@H](O)[C@@H](O)[C@H]3O)cc2O)cc1O` the “activation” value was 0.591%. In the case of `CC(=O)O[C@@H]1C(=O)O[C@@H]2[C@H]1OC(=O)[C@@H]2OC(C)=O`, the “activation” value is reported as 0.856% [at 26.5 µM]. With `CCCOC(=O)c1ccc(C(=O)OCCC)nc1` the “activation” value was 0.0119%. For `C=COC(=O)C(C)(CC)CCC(C)C` (stereo not given), the “activation” value was -0.987%. For `CC1CCc2cc(F)cc3c(=O)c(C(=O)O)cn1c23` (stereo not given), the “activation” value was -0.0198% [at 26.5 µM]. For `CS(=O)(=O)c1ccc(-c2cn3ccccc3n2)cc1`, the “activation” value was 1.45% [at 26.5 µM]. With `CCOC(=O)C1=NOC(c2ccccc2)(c2ccccc2)C1` the “activation” value was -0.0487%. For `Nc1ccnc(=O)[nH]1`, the “activation” value was -0.352%. With `CCCCCOc1ccc(C2SC(=O)NC2=O)cc1OCC` (stereo not given) the “activation” value was 1.99% [at 26.5 µM]. With `Nc1ccc(Cl)cc1[N+](=O)[O-]` the “activation” value was -0.0568%. For `CC(O)c1ccccc1` (stereo not given), the “activation” value was 1.15%.
